Data from PubChem BioAssay AID720704 (The Scripps Research Institute Molecular Screening Center, 2013).
Hit rate of the full screen: of about 370,000 compounds, about 660 (0.18%) were called active. Rule as the data show it: active = inhibition above about 11%; inactive = the rest. Only a selection was taken, and actives are over-represented in it overall.

These compounds were tested against 1-phosphatidylinositol 4,5-bisphosphate phosphodiesterase beta-3 (Homo sapiens) (UniProt Q01970) (assay: human PLC-beta3 inhibitors, primary screen, biochemical, fluorescence (AID 720704;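 also: 0% = median of compound wells on plate and 100% = full blocker control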)). Settings: Purified PLC-beta3, fluorogenic substrate, at 12.2 µM, stronger effect = higher value.
1-phosphatidylinositol 4,5-bisphosphate phosphodiesterase beta-3 (Homo sapiens), sequence (Q01970 whole entry, looked up): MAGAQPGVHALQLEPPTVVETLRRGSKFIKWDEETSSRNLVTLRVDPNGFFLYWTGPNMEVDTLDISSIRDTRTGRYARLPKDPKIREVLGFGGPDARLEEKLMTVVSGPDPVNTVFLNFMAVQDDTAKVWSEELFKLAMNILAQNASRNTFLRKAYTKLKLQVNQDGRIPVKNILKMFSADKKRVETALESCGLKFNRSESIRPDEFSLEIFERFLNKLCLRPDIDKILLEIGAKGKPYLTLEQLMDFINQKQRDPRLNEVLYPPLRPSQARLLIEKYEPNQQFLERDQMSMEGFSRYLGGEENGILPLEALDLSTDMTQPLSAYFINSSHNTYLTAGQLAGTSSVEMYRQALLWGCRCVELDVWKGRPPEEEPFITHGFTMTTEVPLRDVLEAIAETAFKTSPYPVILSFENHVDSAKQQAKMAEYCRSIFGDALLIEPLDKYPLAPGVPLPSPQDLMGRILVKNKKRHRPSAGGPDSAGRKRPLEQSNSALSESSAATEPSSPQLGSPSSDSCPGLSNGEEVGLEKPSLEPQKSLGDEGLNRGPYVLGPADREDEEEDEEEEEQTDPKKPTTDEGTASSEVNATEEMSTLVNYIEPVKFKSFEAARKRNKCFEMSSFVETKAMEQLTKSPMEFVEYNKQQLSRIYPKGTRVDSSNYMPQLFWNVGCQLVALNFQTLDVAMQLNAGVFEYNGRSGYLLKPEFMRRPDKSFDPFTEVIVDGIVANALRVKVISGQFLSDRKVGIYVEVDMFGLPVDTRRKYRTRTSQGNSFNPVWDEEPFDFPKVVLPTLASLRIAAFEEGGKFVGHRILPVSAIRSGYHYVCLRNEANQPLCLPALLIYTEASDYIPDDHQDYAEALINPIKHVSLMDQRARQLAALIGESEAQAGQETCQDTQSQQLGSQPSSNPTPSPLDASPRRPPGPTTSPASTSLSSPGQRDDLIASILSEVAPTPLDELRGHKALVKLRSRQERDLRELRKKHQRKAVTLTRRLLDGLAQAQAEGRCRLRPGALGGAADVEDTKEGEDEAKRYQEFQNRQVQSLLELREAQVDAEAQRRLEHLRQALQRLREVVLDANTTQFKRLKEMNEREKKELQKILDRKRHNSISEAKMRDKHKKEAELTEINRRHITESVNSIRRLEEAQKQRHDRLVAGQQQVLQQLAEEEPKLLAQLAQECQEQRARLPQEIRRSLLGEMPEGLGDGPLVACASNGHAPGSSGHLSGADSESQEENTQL

SMILES	inhibition
O=C1NCC(Nc2ccccc2)C(=O)N1 (configuration not stated)	1.2% (inactive)
O=C1C(=O)N(c2ccccc2)C(c2ccccc2)C1c1ccccc1 (configuration not stated)	-283% (inactive)
COc1ccc(NC(=O)C[C@H]2C(=O)N(CCc3ccccc3)C[C@@H]2C)cc1	4.39% (inactive)
O=C(C(=O)N1CCN(c2ccccc2)CC1)c1ccc2c(c1)OCO2	-0.14% (inactive)
Cc1cc(NC(=O)COc2ccccc2C#N)no1	-4.84% (inactive)
CCOc1ccc(S(=O)(=O)Nc2ccncc2)c(C)c1C	1.51% (inactive)
COc1ccc(Br)cc1CN(C)C(=O)C1CC(=O)N(C2CCCC2)C1 (configuration not stated)	-3.09% (inactive)
COc1ccc([N+](=O)[O-])cc1N(CC(O)CN(CC(C)C)CC(C)C)S(=O)(=O)c1ccc(C)cc1 (configuration not stated)	-4.79% (inactive)
Cc1cccc(C(=O)NCCCN2CCCC2=O)c1	11.5% (active)
Cc1cc(C(=O)N2CCC(C(=O)O)CC2)c(C(F)(F)F)o1	-3.87% (inactive)
Cc1cc(NC(=O)c2ccc(F)cc2)ccc1NC(=O)c1ccco1	12.6% (active)
Cc1ccsc1C(=O)N[C@@H](C)c1nnc2ccccn12	-1.93% (inactive)
O=C(NCc1ccccc1)c1onc(CSc2nc3ccccc3[nH]2)c1C(=O)NCc1ccccc1	8.62% (inactive)
O=C(C[C@H]1C(=O)N(c2ccc(F)c(F)c2)C[C@@H]1Cc1ccccc1)Nc1ccccc1	12.1% (active)
Cc1cc(Cl)ccc1OCCCC(=O)Nc1cccc(-n2cnnn2)c1	-7.06% (inactive)
COC(=O)CN1C(=O)C(O)=C(C(C)=O)C1c1ccc([N+](=O)[O-])cc1 (configuration not stated)	13.8% (active)
C=CC[C@@H](CC(=O)N[C@@H](CO)Cc1ccccc1)C(=O)N[C@H](COC(=O)[C@H](CC=C)CC(=O)OC(C)(C)C)Cc1ccccc1	2.78% (inactive)
Oc1c(CN2CCCC2)cc(COCc2ccccc2)c2cccnc12	16.5% (active)
CCCCNC(=O)C1CCCNC1=O (configuration not stated)	1.97% (inactive)

SMILES	inhibition
CC(=O)c1c(C)[nH]c(C(=O)N2CCN(S(=O)(=O)c3ccc(F)c(F)c3)CC2)c1C	-2.62% (inactive)
O=C(COc1ccc(Cl)cc1)N1CCN(c2cccc(C(F)(F)F)c2)CC1	13.8% (active)
Cc1cc(NS(=O)(=O)c2ccc(NC(=O)CSc3nnc(SCc4ccc(F)cc4)s3)cc2)nc(C)n1	-3.29% (inactive)
CCCCc1nc2ccccc2c(NC(=O)CN2CCN(C)CC2)c1CCC	32% (active)
CCC(=O)c1ccc(N2CCN(C(=O)c3cc([N+](=O)[O-])ccc3F)CC2)c(F)c1	-2.14% (inactive)
CO[C@@H]1CN(C)C(=O)c2cc(NC(=O)Nc3cc(F)ccc3F)ccc2OC[C@H](C)N(C(=O)c2ccccn2)C[C@@H]1C	-2.49% (inactive)
Cc1nnc(SC(C)C(=O)Nc2ccc(S(=O)(=O)NC3CCCCC3)cc2)s1 (configuration not stated)	4.91% (inactive)
CC1C(=O)Nc2ccccc2N1C(=O)c1c(F)cccc1F (configuration not stated)	-2.5% (inactive)
CC(C)=CCN1CCN(Cc2cc3ccccc3[nH]2)CC1CCO (configuration not stated)	-5.94% (inactive)
CN(C(=O)c1cccc(NC(=O)Cc2ccc([N+](=O)[O-])cc2)c1)C1CCC1	1.28% (inactive)
Cn1ncc2c(Nc3cccc4ccccc34)ncnc21	-6.23% (inactive)
O=C(O)CCCCOn1ccnc1	1.89% (inactive)
O=C(NC(CC(=O)N1CCN(c2ccccc2)CC1)c1ccccc1)c1ccccc1Cl (configuration not stated)	2.68% (inactive)
CCC(C(=O)NCCC(C)C)N(Cc1ccccc1Cl)C(=O)c1snc(C(N)=O)c1N (configuration not stated)	-123% (inactive)
CC(C)Cn1c(SCC(=O)Nc2ccc(Cl)cc2F)nc(O)cc1=O	-1.44% (inactive)
CSCCC(NC(=O)COc1ccccc1)C(=O)N1CCN(c2cccc(C(F)(F)F)c2)CC1 (configuration not stated)	-10.1% (inactive)
Nn1c(SCC(=O)N2c3ccccc3Sc3ccccc32)nnc1-c1n[nH]c2c1CCC2	-2.4% (inactive)
CC(=O)n1cc([C@H]2C=C(C(=O)N3CCOCC3)O[C@@H](OCc3ccc(CO)cc3)C2)c2ccccc21	-5.02% (inactive)
CC(=O)C1=C(O)C(=O)N(c2cccnc2)C1c1ccc([N+](=O)[O-])cc1 (configuration not stated)	4.27% (inactive)

SMILES	inhibition
O=C(Nc1ccccc1C(F)(F)F)N1CCCC1c1cccnc1 (configuration not stated)	-8.96% (inactive)
O=C(c1ccccc1Cl)N(Cc1ccccc1F)N1C(=O)CCCC1=O	-3.35% (inactive)
COC(=O)C1=C(N)Oc2cc(C)oc(=O)c2C1c1cccnc1 (configuration not stated)	-0.05% (inactive)
CCSc1sc(CC)cc1C=O	-0.46% (inactive)
Cc1ccccc1N1CCN(C2CCCN(C(=O)c3cn4c(C)cccc4n3)C2)CC1 (configuration not stated)	-10.2% (inactive)
Cc1nnc(SCc2ccc(C(=O)c3ccc(Cl)cc3)o2)n1-c1ccccc1	0.27% (inactive)
O=C(CNC(=O)c1ccccc1)OC(C(=O)Nc1cc([N+](=O)[O-])ccc1F)c1ccccc1 (configuration not stated)	-0.41% (inactive)
O=C(CN(CC1CCCO1)C(=O)CNS(=O)(=O)c1ccc(F)cc1)NCc1ccco1 (configuration not stated)	1.51% (inactive)
COc1ccc(C)cc1NC(=O)CSc1nnc(CC(=O)Nc2ccccc2F)n1C	-4.5% (inactive)
CCOc1ccccc1C1CC(c2cccc(NS(C)(=O)=O)c2)=NN1C(=O)c1ccccc1 (configuration not stated)	13.2% (active)
COc1ccc(OC)c(NC(=O)CSc2nc3cccnc3n2C)c1	6.47% (inactive)
CCOC(=O)C1=CCC2C(=O)N(Cc3ccccc3)C(=O)C12 (configuration not stated)	0.58% (inactive)
CCc1cc(C(=O)c2ccc(OC)cc2)c(NC(=O)CN2CCN(C)CC2)s1	-17.3% (inactive)
CC(C)c1ccc(Nc2nnc(SCC(=O)c3nnc(-c4ccccc4)o3)s2)cc1	-19.6% (inactive)
CCC1CCCCN1C(=O)CSc1nc2c(c(=O)n1C)SC(C)C2 (configuration not stated)	-1.75% (inactive)
COc1ccc(C(N)c2csc(NC(=O)Nc3cccc(C(F)(F)F)c3)n2)cc1 (configuration not stated)	11.1% (active)
Cc1cc(C)c(OCC(=O)N(Cc2cccs2)C2CCS(=O)(=O)C2)c(C)c1 (configuration not stated)	-6.39% (inactive)
CCC(=O)c1ccc(OCC(=O)OCC(=O)N2CCc3ccccc3C2)cc1	-10.2% (inactive)
O=C(C1CCCO1)N1CCN(C(=S)Nc2cccc(Cl)c2)CC1 (configuration not stated)	12.1% (active)
